In PubChem BioAssay AID504329 (Southern Research Specialized Biocontainment Screening …, 2011):
The whole screen tested about 340,000 compounds, of which about 1,000 (0.29%) were called active. A selection follows. Results with a measured potency or affinity are listed apart. Unmarked numbers belong to inactive results. No stated cut-off is given here; in the data, inconclusive means inhibition above about 27% without an active follow-up result; inactive means below that.

test: H1N1 influenza NS1A inhibitors, functional cell based assay (AID 504329); details: percent inhibition, at 12.5 µM, hits give high values

| SMILES | inhibition [%] |
| --- | --- |
| Cc1nc2ccccc2nc1N/N=C/c1ccc(O)cc1 | 13.5 |
| CCN(CC)S(=O)(=O)c1ccc(N/N=C/c2ccc(O)cc2)nc1 | 7.84 |
| Cc1cc(N/N=C/c2ccc(O)cc2O)c2ccccc2n1 | 0.21 |
| Oc1ccc(/C=N/Nc2cccc(Cl)n2)c(O)c1 | 10.3 |
| Oc1cccc(C=NNc2ccccn2)c1 | -19.8 |
| Clc1nccnc1N/N=C/c1ccc(Br)cc1 | -20.8 |
| O=[N+]([O-])c1ccccc1/C=N/Nc1nccnc1Cl | 1.6 |
| CCN(CC)S(=O)(=O)c1ccc(N/N=C/c2cc(OC)ccc2O)nc1 | 5.6 |
| CC(C)(NO)/C(=N/O)c1cccs1 | 3.4 |
| CC(C(=O)N1CCc2ccccc21)N1CCN(c2cccc(C(F)(F)F)c2)CC1 (stereo unspecified) | -0.63 |
| CCOC(=O)CSC1=N/C(=C\c2ccc(OC)c(OC)c2)C(=O)N1C | 2.72 |
| COc1ccc(-c2ccc3nnc(SCC(=O)N4CCCC4)n3n2)cc1 | -5.09 |
| O=C(Nc1nccs1)c1cccnc1Cl | -9.22 |
| CCc1nnc(NCn2nc(C)cc2C)s1 | 6.15 |
| Oc1ccc(/C=N/Nc2nccnc2Cl)cc1 | 5.54 |
| C=CCc1c(C)nc(C)nc1N/N=C/c1ccccc1 | -4.1 |
| Oc1ccc(/C=N/Nc2ccnc3cc(Cl)ccc23)c(O)c1 | -16 |
| C=CCc1c(C)nc(C)nc1N/N=C/c1ccc(F)cc1 | -0.47 |
| Cc1c(OCC(F)(F)F)ccnc1CSc1nc2ccccc2[nH]1 | -9.09 |
| CCOc1ccc(OCCC(=O)N(CCCOC)c2c(N)n(Cc3ccccc3)c(=O)[nH]c2=O)cc1 | -2.75 |
| O=C1NC(=O)c2cc3ccccc3cc21 | -8.8 |
| O=C(Cn1ccccc1=O)NCc1ccc(F)cc1 | -15.8 |
| COc1ccc(C2=C(Nc3ccccc3)c3ccccc3C2=O)cc1 | -2.55 |
| COC1=C(Nc2ccccc2)C(=O)C(OC)=C(Nc2ccccc2)C1=O | 8.96 |

| SMILES | inhibition [%] |
| --- | --- |
| CCOc1ccc(NC2=CC(=O)C(=O)c3ccccc32)cc1 | -7.73 |
| Cc1cccc(NC2=C(NCCO)C(=O)c3ccccc3C2=O)c1 | 26.8 |
| NC1=C(Br)C(=O)c2ccccc2C1=O | 1.89 |
| O=C1C(Cl)=C(Nc2ccc(O)cc2)C(=O)c2ccccc21 | 13.6 |
| COc1ccc(NC2=C(c3ccc(OC)cc3)C(=O)c3ccccc32)cc1 | 5.77 |
| COc1ccc(NC2=C(NCCO)C(=O)c3ccccc3C2=O)cc1 | 23.4 |
| CSCCC(=O)NC1CCCN(CCc2ccccc2)C1 (stereo unspecified) | -10.8 |
| O=C(NC1=NCCS1)c1cc(-c2cccs2)nc2ccccc12 | 1.99 |
| Clc1cccc(CN2CCCCCCC2)c1Cl | -8.07 |
| COc1cc(C2NC(=O)NC(C)=C2C(=O)OC2CCC(C)CC2)ccc1O (stereo unspecified) | -1.48 |
| CCC(=O)Nc1nc(-c2ccccc2)nc(SC)c1C(C)=O | 5.59 |
| O=C(NCCCN1CCCC1=O)C(=O)NCC1OCCCN1S(=O)(=O)c1cc(F)ccc1F (stereo unspecified) | -6.67 |
| Cc1ccc(C(=O)N2CCN(c3ccc(NC(=O)c4cccnc4Cl)cc3)CC2)cc1 | 0.28 |
| COc1ccc(C2=C(Nc3ccc(C)cc3)c3ccccc3C2=O)cc1 | -3.38 |
| COC1=C(Nc2ccc(OC)cc2)C(=O)C(OC)=C(Nc2ccc(OC)cc2)C1=O | 0.15 |
| CCN(CC)c1ccc(NC2=C(Cl)C(=O)c3ccccc3C2=O)cc1 | 27.5 |
| Cc1ccc(NC2=C(N3CCCCC3)C(=O)c3ccccc3C2=O)cc1 | 28.7 |
| COc1ccc(NC2=C(NC(C)=O)C(=O)c3ccccc3C2=O)cc1 | 0.92 |
| O=C1C(Cl)=C(Nc2ccccc2)C(=O)c2ccccc21 | -3.5 |
| Cc1ccc(NC2=C(Cl)C(=O)c3ccccc3C2=O)cc1 | 2.23 |
| CC(=O)c1ccc(NC2=C(N3CCOCC3)C(=O)c3ccccc3C2=O)cc1 | 3.86 |
| CC(C)CC(OC(=O)c1cccs1)C(=O)NCC1CCCO1 (stereo unspecified) | 11.2 |
| COc1ccccc1N1CCN(C(=O)c2ccc(S(=O)(=O)N3CCCC3)cc2)CC1 | 4.29 |
| COc1ccc(NC(=O)COC(=O)CCc2ccc(S(=O)(=O)N3CCOCC3)cc2)cc1Cl | -1.5 |

| SMILES | inhibition [%] |
| --- | --- |
| CCOC(=O)c1sc2nc(N3CCOCC3)c3c(c2c1N)CCC3 | 8.09 |
| Cc1ccc(CNC(=O)Cn2nnc3ccccc3c2=O)cc1 | -3.7 |
| COC(=O)c1ccc(NC(=S)NC2CC(C)(C)NC(C)(C)C2)cc1 | -11.7 |
| CCOC(=O)C1(CCCc2ccccc2)CCN(C(=O)c2cnn(CC)c2)CC1 | 0.777 |
| O=C(NC(=S)Nc1ccc(F)c([N+](=O)[O-])c1)c1ccccc1F | 6.76 |
| COc1cc(/C=C/C(=O)OCC(=O)NCCN2C(=O)CSC2=O)ccc1OCC#N | 1.99 |
| CC(C)CN(C(=O)CCC(=O)OCc1ccc(Cl)cc1Cl)c1c(N)n(CC(C)C)c(=O)[nH]c1=O | -1.56 |
| CCN(CC)c1ccc(N=Nc2nn(C)c(C)c2[N+](=O)[O-])cc1 | 9.15 |
| CCN(Cc1ccccc1)c1ccc(/C=N/NS(=O)(=O)c2ccc(C)c([N+](=O)[O-])c2)cc1 | -1.19 |
| Cn1c2c(c(=O)n(C)c1=O)C(c1ccc(F)cc1)C(C#N)=C(N)O2 (stereo unspecified) | -0.36 |
| Cc1cccc(/C=N/NC(=O)c2ccc(NC(=O)c3ccccc3C)cc2)n1 | -6.91 |
| CCNC(=O)C(=O)N1CCC2(CC1)OCCN2S(=O)(=O)c1ccc(C)cc1 | 5.17 |
| CCC(=O)/C=C1\Sc2ccc(OC)cc2N1CCO | 7.02 |
| CCC(/C=C1\Sc2ccc(OC)cc2N1CC)=C\c1sc2ccc(OC)cc2[n+]1CCCS(=O)(=O)[O-] | -0.43 |
| O=C(COC(=O)/C=C/c1ccccc1[N+](=O)[O-])NC1CC1 | 0.04 |
| OCCN(Cc1ccccc1)Cc1ncccc1O | -15.6 |
| CCN(CC)Cc1ccccn1 | 0.25 |
| CCn1c(SCC(=O)NC(C)c2ccccc2)nc2ccccc21 (stereo unspecified) | 6.4 |
| COc1ccc(C(C)(C)C)cc1NC(=O)COC(=O)CSCc1c(C)noc1C | 12.6 |
| COC(=O)C1=C(C(=O)OC)SC(=C2C(=S)C(C)(C)N(C(=O)C(C)C)c3ccccc32)S1 | 26.5 |
| COC(=O)C1=C(C(=O)OC)SC(=C2C(=S)C(C)(C)N(C(=O)CC(C)C)c3ccccc32)S1 | 18.9 |
| CC(=O)C1=C(C)N(Cc2ccccc2)C(=O)N[C@H]1c1cccc(F)c1 | -6.27 |
| CC(C)=C(NC(=O)c1ccccc1)C(=O)Nc1ccc(C(=O)O)cc1 | -12.3 |
| O=C1C(=O)c2c(ccc3ccccc23)-c2ccccc21 | 0.1 |

| SMILES | inhibition [%] |
| --- | --- |
| O=C1C=C(O)c2cccc(O)c2C1=O | 3.19 |
| CC(=O)c1ccc(S(=O)(=O)N(CCCO)Cc2cc3cc4c(cc3[nH]c2=O)OCCO4)cc1 | -6.83 |
| COCCNC(=S)Nc1ccc2nc(N3CCN(C)CC3)cc(C)c2c1 | 8.16 |
| O=C(CNS(=O)(=O)c1ccccc1)Nc1ccccc1Br | -10.4 |
| Cc1c(NC(=S)N/N=C/C=C/c2ccc([N+](=O)[O-])cc2)c(=O)n(-c2ccccc2)n1C | 1.25 |
| Cc1c(NC(=S)N/N=C/c2cc([N+](=O)[O-])ccc2O)c(=O)n(-c2ccccc2)n1C | 2.17 |
| Cc1c(NC(=S)N/N=C/c2ccc(Br)cc2)c(=O)n(-c2ccccc2)n1C | 0.4 |
| Cc1c(NC(=S)N/N=C/c2ccc(O)cc2)c(=O)n(-c2ccccc2)n1C | -9.33 |
| CCCOc1ccc(/C=N/NC(=O)CSCc2ccc([N+](=O)[O-])cc2)cc1OCC | -9.68 |
| CC(C)CN(C(=O)C1CCCO1)C1CCS(=O)(=O)C1 (stereo unspecified) | -6.34 |
| O=C(Oc1coc(CSc2ncccn2)cc1=O)c1cccs1 | -4.51 |
| COC(=O)C1=C(CSc2nccn2C)NC(=O)NC1c1cc(C)ccc1C (stereo unspecified) | 1.93 |
| Cc1c(OC(C)C(=O)NCc2ccccn2)ccc2c3c(c(=O)oc12)CCCC3 (stereo unspecified) | -4.86 |
| C=CCOc1ccc(/C=N/NC(=O)CC(=O)NC2CCCCC2)cc1 | 6.03 |
| CC1(C(=O)Nc2nc3ccc(S(C)(=O)=O)cc3s2)CC1(Cl)Cl (stereo unspecified) | 5.4 |
| O=C(O)c1ccc(N=N/C(=N\Nc2ccc(C(=O)O)cc2)c2ccccc2)cc1 | 15.3 |
| O=C(O)c1cccc(NN=C2c3ccccc3-c3ccccc32)c1 | 10.1 |
| CC(=O)c1cccc(NC(=O)CN2C(=O)NC(C)(c3ccc4c(c3)OCCCO4)C2=O)c1 (stereo unspecified) | 2.48 |
| COc1ccccc1CNC(=O)Cn1cc([N+](=O)[O-])ccc1=O | -14 |
| Cc1cccnc1Nc1nc(-c2ccccc2)cs1 | -4.02 |
| Cc1cccc(Nc2nc(-c3cccs3)cs2)n1 | 8.74 |
| c1ccc(Nc2nc(-c3ccccn3)cs2)cc1 | 8.8 |
| Cc1cccnc1Nc1nc(-c2ccc(O)cc2)cs1 | 5.7 |
| CCCc1nnc(NC(=O)CCC(=O)N2CCN(CCOC(c3ccccc3)c3ccccc3)CC2)s1 | 0.42 |
